# Measured values reported in ChEMBL document CHEMBL3988442, “University of Dundee, Small-Polar-MMV Screening Library” (2021).
# For some of these results: Potency and affinity values are given separately.
# How the values were obtained:
# Design in all cases: scale not given: direction of the effect not stated beside the values
# [1] = target: Protein translocase subunit SecA (Escherichia coli (strain K12)) (UniProt P10408); test: Assay to Identify E. coli SecA ATPase Inhibitors; assay type: functional; conditions: 30 µM
# [2] = target: T1, Ubiquitin-activating enzyme e1, putative (Leishmania donovani (strain BPK282A1)) (UniProt E9BSI1); test: Leishmania donovani Ubiquitin Activating Enzyme (LdE1); assay type: functional; conditions: 30 µM
# T1 sequence (whole entry): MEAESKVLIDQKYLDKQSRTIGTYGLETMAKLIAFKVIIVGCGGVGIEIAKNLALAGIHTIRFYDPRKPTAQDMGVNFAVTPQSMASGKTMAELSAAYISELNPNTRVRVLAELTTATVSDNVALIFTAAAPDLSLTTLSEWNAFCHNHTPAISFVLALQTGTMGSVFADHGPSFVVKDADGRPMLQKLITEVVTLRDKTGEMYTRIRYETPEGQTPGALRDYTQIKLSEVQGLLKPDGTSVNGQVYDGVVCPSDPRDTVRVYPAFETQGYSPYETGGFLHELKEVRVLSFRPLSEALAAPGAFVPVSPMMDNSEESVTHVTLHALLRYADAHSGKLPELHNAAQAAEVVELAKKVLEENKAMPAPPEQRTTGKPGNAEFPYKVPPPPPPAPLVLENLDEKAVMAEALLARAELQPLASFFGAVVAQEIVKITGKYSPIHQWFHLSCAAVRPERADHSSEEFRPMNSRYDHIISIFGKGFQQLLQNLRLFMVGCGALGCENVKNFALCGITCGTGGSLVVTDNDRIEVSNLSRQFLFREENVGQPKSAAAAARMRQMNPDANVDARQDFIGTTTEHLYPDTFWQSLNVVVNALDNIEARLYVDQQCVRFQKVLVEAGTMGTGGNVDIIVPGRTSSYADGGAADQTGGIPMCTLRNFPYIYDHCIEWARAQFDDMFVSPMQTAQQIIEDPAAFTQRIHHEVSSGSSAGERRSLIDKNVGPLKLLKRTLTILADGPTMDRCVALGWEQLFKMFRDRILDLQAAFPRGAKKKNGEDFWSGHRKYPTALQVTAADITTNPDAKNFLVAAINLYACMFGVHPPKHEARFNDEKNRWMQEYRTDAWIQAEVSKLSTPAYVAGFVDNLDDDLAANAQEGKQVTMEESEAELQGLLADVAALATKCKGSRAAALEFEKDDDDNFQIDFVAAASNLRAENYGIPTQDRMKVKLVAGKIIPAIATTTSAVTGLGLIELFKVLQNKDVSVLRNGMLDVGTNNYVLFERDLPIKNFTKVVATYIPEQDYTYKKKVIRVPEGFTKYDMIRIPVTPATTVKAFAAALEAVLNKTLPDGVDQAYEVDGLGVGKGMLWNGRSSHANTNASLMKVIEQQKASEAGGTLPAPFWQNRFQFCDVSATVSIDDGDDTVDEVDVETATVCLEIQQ
# [3] = target: AMP-activated protein kinase, AMPK (Homo sapiens) (UniProt P54646+O43741+P54619+Q9UGJ0+Q9Y478+Q13131+Q9UGI9); test: AMP-dependent Kinase enzyme assay. An in vitro enzyme assay that detects ADP turnover that is directly proportional to AMPK activity. This uses naive AMPK that is activated during the assay with MK-8722; assay type: functional; conditions: 30 µM
# [4] = target: Sialic acid-binding Ig-like lectin 9 (Homo sapiens) (UniProt Q9Y336); test: Hs-Siglec9 ALPHAscreen SOP 20170721; conditions: 10 µM
# [5] = tested on: Trypanosoma cruzi; test: Trypanosoma cruzi phosphomannomutase and mannose-1-phosphate guanylyltransferase assay; assay type: functional; conditions: 10 µM
# [6] = target: T2, Arginase-2, mitochondrial (Homo sapiens) (UniProt P78540); test: in vitro enzyme assay to detect the production of urea directly proportional to the activity of Arginase II; assay type: functional; conditions: 33.3 µM; note: in the data most compounds retested in dose-response had high values
# T2 sequence (whole entry): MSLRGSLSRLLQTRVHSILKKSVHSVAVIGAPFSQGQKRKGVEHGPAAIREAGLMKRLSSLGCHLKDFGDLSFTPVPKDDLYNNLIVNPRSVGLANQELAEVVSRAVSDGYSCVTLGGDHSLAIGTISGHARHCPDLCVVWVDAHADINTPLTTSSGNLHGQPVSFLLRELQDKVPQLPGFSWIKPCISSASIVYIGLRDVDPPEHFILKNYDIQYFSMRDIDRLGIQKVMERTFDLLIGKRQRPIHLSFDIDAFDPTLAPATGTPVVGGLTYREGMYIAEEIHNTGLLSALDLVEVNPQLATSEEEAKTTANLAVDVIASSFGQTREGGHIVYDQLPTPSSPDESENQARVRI
# [7] = target: T3, Proteasome subunit beta (Trypanosoma cruzi) (UniProt O96673); test: Trypanosoma cruzi proteasome chymotrypsin-like activity (TcProtChymo) assay.; note: in the data most compounds retested in dose-response had high values; assay type: functional; conditions: 9.37 µM
# T3 sequence (whole entry): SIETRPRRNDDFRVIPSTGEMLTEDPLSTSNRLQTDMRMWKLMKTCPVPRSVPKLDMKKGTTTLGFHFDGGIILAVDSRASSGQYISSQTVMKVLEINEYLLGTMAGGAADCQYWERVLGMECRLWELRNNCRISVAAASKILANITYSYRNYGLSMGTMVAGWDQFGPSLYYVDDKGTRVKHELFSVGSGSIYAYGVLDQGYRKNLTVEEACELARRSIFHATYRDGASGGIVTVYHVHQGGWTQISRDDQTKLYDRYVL
# [8] = species on record: Homo sapiens; test: To identify inhibition of the IFN signalling (Jak-Stat) pathway via expression of an eGFP reporter gene under the control of an IFN-stimulated response element (ISRE) containing MxA promoter.; assay type: functional; conditions: 30 µM
# [9] = target: T4, Tyrosyl-tRNA synthetase, putative (Trypanosoma cruzi (strain CL Brener)) (UniProt Q4DSP6); test: Trypanosoma cruzi tyrosyl tRNA synthetase (TcYRS) _High Tyrosine SOP; assay type: functional; conditions: 30 µM; note: in the data most compounds retested in dose-response had high values
# T4 sequence (whole entry): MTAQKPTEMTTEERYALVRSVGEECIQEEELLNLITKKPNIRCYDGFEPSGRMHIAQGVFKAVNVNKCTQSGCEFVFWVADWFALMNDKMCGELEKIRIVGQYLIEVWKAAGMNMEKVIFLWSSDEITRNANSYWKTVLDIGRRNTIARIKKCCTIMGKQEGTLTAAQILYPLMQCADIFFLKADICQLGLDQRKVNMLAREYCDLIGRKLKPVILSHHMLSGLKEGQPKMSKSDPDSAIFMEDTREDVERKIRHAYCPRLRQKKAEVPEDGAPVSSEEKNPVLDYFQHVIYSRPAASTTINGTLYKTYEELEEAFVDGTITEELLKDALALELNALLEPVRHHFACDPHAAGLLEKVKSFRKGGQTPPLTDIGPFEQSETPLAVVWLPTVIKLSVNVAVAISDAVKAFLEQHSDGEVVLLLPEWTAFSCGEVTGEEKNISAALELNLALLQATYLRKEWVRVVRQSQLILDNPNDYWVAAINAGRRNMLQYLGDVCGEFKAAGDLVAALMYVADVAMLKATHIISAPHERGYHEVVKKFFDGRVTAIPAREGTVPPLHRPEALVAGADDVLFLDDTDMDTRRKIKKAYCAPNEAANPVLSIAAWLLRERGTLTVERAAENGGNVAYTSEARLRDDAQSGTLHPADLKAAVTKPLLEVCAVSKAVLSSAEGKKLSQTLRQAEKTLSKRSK
# [10] = target: T4, Tyrosyl-tRNA synthetase, putative (Trypanosoma cruzi (strain CL Brener)); test: Trypanosoma cruzi tyrosyl tRNA synthetase (TcYRS) SOP; assay type: functional; conditions: 30 µM
# [11] = target: Chromo domain-containing protein 1 (Saccharomyces cerevisiae (strain ATCC 204508 / S288c) (Baker's yeast)) (UniProt P32657); test: ScCHD-1 Enzyme Inhibition Assay; assay type: functional; conditions: 30 µM; note: in the data most compounds retested in dose-response had high values
# Chain of Chromo domain-containing protein 1 (Saccharomyces cerevisiae (strain ATCC 204508 / S288c) (Baker's yeast)) (P32657 whole entry, the tested form may be a part): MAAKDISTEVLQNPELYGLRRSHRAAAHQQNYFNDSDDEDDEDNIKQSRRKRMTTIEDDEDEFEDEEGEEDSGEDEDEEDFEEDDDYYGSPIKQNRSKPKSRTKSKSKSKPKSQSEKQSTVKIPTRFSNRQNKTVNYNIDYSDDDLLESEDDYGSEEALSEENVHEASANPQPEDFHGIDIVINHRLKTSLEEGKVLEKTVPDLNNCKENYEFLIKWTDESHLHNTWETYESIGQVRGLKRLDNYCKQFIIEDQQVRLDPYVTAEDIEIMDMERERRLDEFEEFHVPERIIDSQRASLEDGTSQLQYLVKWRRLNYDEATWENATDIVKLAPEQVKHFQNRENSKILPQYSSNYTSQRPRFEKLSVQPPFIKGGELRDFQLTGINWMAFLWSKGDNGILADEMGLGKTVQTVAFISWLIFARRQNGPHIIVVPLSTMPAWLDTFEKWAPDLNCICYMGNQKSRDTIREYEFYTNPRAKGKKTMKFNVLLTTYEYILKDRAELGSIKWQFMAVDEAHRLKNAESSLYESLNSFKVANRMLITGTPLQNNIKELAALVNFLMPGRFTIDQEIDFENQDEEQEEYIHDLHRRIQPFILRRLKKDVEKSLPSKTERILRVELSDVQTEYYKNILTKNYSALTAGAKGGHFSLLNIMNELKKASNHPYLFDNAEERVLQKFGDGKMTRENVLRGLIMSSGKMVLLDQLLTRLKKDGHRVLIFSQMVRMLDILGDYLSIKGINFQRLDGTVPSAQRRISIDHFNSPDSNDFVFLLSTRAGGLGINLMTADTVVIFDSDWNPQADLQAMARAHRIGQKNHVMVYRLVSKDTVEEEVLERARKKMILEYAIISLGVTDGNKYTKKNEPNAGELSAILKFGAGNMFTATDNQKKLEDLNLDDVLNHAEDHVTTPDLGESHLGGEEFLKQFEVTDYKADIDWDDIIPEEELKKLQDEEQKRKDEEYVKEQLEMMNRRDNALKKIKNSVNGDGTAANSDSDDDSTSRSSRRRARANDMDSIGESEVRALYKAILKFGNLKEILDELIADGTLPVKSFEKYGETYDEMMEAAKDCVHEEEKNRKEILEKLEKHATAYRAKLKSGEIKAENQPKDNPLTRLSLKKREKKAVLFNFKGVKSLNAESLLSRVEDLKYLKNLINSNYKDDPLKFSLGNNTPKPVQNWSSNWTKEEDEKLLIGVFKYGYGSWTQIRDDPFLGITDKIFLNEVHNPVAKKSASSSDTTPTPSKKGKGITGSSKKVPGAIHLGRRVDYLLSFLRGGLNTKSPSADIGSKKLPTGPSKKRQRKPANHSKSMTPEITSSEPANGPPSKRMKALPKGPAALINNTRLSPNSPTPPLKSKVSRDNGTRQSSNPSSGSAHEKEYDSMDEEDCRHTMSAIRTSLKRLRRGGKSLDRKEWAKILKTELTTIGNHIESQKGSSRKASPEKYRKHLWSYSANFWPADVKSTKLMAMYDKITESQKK
# Chain of Protein translocase subunit SecA (Escherichia coli (strain K12)) (P10408 whole entry): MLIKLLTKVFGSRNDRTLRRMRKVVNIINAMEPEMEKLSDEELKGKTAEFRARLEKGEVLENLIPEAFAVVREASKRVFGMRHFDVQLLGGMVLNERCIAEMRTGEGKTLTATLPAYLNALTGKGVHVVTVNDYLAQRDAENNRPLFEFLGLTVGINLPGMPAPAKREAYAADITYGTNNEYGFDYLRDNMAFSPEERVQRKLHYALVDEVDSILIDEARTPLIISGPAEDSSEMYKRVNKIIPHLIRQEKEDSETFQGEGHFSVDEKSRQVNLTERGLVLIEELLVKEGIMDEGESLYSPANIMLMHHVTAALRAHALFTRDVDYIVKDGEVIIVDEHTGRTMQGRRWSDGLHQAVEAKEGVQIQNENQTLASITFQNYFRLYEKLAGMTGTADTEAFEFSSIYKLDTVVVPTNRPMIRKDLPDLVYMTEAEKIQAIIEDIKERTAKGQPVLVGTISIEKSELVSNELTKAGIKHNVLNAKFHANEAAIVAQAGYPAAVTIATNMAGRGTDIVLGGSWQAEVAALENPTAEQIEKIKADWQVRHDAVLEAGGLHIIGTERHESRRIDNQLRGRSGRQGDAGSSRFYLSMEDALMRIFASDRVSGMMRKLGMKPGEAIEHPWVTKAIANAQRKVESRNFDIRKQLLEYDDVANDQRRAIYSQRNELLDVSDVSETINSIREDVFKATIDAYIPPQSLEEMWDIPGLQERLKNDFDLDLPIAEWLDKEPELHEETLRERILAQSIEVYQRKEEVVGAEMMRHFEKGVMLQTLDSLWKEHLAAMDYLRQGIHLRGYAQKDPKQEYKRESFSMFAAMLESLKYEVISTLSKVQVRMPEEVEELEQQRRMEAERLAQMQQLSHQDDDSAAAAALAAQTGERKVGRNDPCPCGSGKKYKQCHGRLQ
# Chain of Sialic acid-binding Ig-like lectin 9 (Homo sapiens) (Q9Y336 whole entry): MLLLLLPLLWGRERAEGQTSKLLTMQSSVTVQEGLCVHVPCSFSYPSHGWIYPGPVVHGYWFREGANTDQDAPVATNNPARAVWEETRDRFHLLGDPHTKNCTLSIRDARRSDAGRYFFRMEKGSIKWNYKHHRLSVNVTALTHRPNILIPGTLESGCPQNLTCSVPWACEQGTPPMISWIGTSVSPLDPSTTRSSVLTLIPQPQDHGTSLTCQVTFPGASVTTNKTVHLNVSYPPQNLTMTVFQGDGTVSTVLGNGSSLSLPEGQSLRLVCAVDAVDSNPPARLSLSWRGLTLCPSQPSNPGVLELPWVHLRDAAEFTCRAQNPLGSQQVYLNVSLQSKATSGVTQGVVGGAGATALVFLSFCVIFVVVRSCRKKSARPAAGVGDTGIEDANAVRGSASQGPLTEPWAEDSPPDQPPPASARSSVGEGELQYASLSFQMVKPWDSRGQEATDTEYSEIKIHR
Structure (SMILES),Percent Effect [1] [%],Percent Effect [2] [%],Percent Effect [3] [%],Percent Effect [4] [%],Percent Effect [5] [%],Percent Effect [6] [%],Percent Effect [7] [%],Percent Effect [8] [%],Percent Effect [9] [%],Percent Effect [10] [%],Percent Effect [11] [%]
O=C(CN1CCCCCCC1=O)NCc1ccccn1,-1.09,5.48,-2.69,1.29,2.78,2.4,1.46,0.819,5.21,11.1,-5.16
Cc1cn2c(n1)CCC(NC(=O)c1cnc(C)nc1C(C)C)C2 (stereo not given),-4.68,10.4,-12.2,12.9,3.23,1.9,3.48,1.24,10.5,18.8,-16.9
COc1ccc(-c2cc(C3CCCCCN3S(=O)(=O)N(C)C)on2)cc1 (stereo not given),-2.23,-14.9,6.56,-4.82,4.54,-1.16,14.3,12.8,-50.5,-66.2,-12.7
CC(C)(C)c1cnc(CN2CCCC2Cn2cccn2)o1 (stereo not given),-0.386,0,6.71,-3.67,5.19,-0.38,5.16,-9.18,2.46,3.8,-4.77
Cc1cnn(CC2CCCN2Cc2cc(=O)n3cccc(C)c3n2)c1 (stereo not given),-6.14,8.11,-3.73,28.3,6.75,35.5,17.8,-6.92,14,25.9,-5.16
Cc1cn2c(n1)CCC(NC(=O)c1ccc(CS(C)(=O)=O)cc1)C2 (stereo not given),-7.39,13.2,-4.52,4.15,7.71,-3.06,4.68,-9.1,5.39,12.2,-9.28
CCc1nnc2n1CCN(C(=O)c1csc(-c3cnn(C)c3)n1)C2,-4.14,12.5,-3.73,15.8,4.96,8.39,15.1,0.753,3.16,7.69,-5.68
O=C(NCc1ccco1)c1nn(C2CCS(=O)(=O)C2)c2c1CCCC2 (stereo not given),-5.41,21.1,7.28,5.73,3.02,-3.55,13.1,4.09,0,5.2,-0.898
O=C(NCC(O)c1ccccc1Cl)c1cccc(-n2cnnn2)c1 (stereo not given),-1.49,11,-3.34,14.3,1.18,1.36,14.2,24.8,3.23,7.5,98.6
COc1ccc(OC)c(NC(=O)c2nc3ccccc3n(C)c2=O)c1,1.79,-15.6,3.42,-2.14,0.888,3.23,9.22,3.54,1.06,14.1,-7.41
Cc1nn(C)c(C)c1C1CCCN1C(=O)c1cc[nH]n1 (stereo not given),-3.64,3.8,5.29,4,-4.41,-1.07,5.49,10.6,-1.04,7.59,7.31
Cc1cnc(N)c(C(=O)C2CCN(C(=O)c3ccccc3F)CC2)c1,-7.77,13.3,4.93,7.45,2.76,-2.56,6.26,33,7.45,8.97,-6.49
Cn1ncc2c1CN(Cc1cccnc1)CC2COCC1CC1 (stereo not given),-0.107,2.74,-3.62,3.4,6.55,4.79,12.6,-15.1,4.17,8.64,-7.87
Cc1cccc(C(=O)N2C[C@@H]3CCN(c4cccnc4)C[C@@H]3C2)c1,-6.42,2.67,9.98,-2.65,-1.38,0.233,1.67,16.4,1.06,-3.85,-3.21
COc1ccccc1OC1(C(=O)O)CCN(c2nccnc2C)CC1,-2.61,5.48,-1.61,9.27,1.19,-5.19,9.16,-8.06,5.21,23.5,-6.84
CCN(CC)C(=O)CCNc1cncc(-n2nc(C)cc2C)n1,-5.54,5.41,3.1,-3.77,-7.92,4.71,13.1,6.24,2.15,3.7,-6.4
Cc1ccc([C@]2(O)CC[C@H]3CN(Cc4cccc(Cl)c4Cl)C[C@H]32)nc1,-2.93,12.2,12.6,-9.17,1.98,-0.232,17.8,51.4,9.68,16.9,-15.7
Cc1cnn(C2CCCN(C(=O)CCCNc3ncccn3)C2)c1 (stereo not given),0.326,21.6,-4.82,-6.78,-4.62,0,10.3,6.71,-13.3,16.1,-4.22
CC(C)C1CN(c2ncc(F)cn2)CCC(=O)N1Cc1ccc(F)cc1 (stereo not given),-2.05,12.5,-4.48,14.3,6.51,8.83,13.3,-7.42,9.47,15.4,-4.54
Cc1nc(CN(C)C2CCN(CC3CCCCC3)C2)no1 (stereo not given),-3.09,18.9,-8.63,1.46,4.55,-7.95,8.8,10.1,5.94,23.2,-8.81
